About 320 (0.49%) of roughly 65,000 compounds were called active.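 How the source made its calls: active means top-ranked compounds by inhibition in the single 10 µM screen, taking a fixed number of the strongest; inactive means the rest, inconclusive results apart.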 This excerpt belongs to a sample that is enriched for actives.
Tested on: phosphomevalonate kinase (Streptococcus pneumoniae D39)
Assay: phosphomevalonate kinase enzyme inhibition – biochemical, mevalonate pathway, pilot trial included, primary screen (AID 539);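 further: 0% = full reaction with DMSO carrier and 100% = background rate without enzyme reaction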
Conditions: purified PMK, PK/LDH-coupled NADH absorbance 340 nm, at 10 µM, stronger effect = higher value
[1] = measured here: pilot screen replicates

Row | SMILES | inhibition | inhibition [1] [%]
1 | CCn1ncc(Br)c1C(=O)Nc1cc(C)ccc1F | 6% (inactive) | 
2 | CC1CCCCC1NC(=O)CCS(=O)(=O)c1cccc2nonc12 (stereo not given) | 0% (inactive) | 
3 | COC(=O)c1ccc(Oc2nc(Nc3ccc(F)cc3)nc(N3CCCC3)n2)cc1 | 4% (inactive) | 
4 | COc1cc(C2C(C(=O)c3sc(C)nc3C)=C(O)C(=O)N2CCN(C)C)cc(OC)c1OC (stereo not given) | 17% (inactive) | 
5 | Cc1nn2c3cc(N4CCOCC4)ccc3nc2c2ccccc12 | 0% (inactive) | 
6 | O=C1c2ccccc2C(=O)N1c1ccccc1S(=O)C(F)(F)F (stereo not given) | 12% (inactive) | 
7 | CC(=O)C1C(c2ccc(Cl)cc2)NC(=O)NC1(O)C(F)(F)F (stereo not given) | 7% (inactive) | 
8 | CCOC(=O)CSc1nc2c(c(=O)n(Cc3ccccc3Cl)c(=O)n2C)n1C | 5% (inactive) | 
9 | COc1ccccc1NC(=O)C1=C(C)Nc2ncnn2C1c1ccc(C)o1 (stereo not given) | 3% (inactive) | 2.5
10 | CCc1nnc(NC(=O)CSc2nnc(COc3ccc(C#N)cc3)n2-c2ccccc2)s1 | 4% (inactive) | 
11 | Clc1ccc(Cn2ncc3c(NCc4cccnc4)ncnc32)cc1 | 9% (inactive) | 1.5
12 | Cc1ccc(C)c(NC(=O)C2CCCN2C(=O)OC(C)(C)C)c1 (stereo not given) | 0% (inactive) | 
13 | CC1CCc2c(sc(NC(=O)c3ccc(Cn4cc(Br)cn4)o3)c2C(N)=O)C1 (stereo not given) | 0% (inactive) | 
14 | CCOC(=O)c1nnn(-c2nc(OC)nc(N(C)C)n2)c1-c1ccccc1 | 17% (inactive) | 
15 | CCOC(=O)c1cccc(NC(=O)CN(c2ccc(C)cc2)S(=O)(=O)c2c(C)noc2C)c1 | 13% (inactive) | 
16 | Cc1ccc(-c2ccc(=O)n(CC(=O)NCCCN3CCCCC3)n2)cc1 | 18% (inactive) | 
17 | CCOC(=O)N1CCN(S(=O)(=O)c2cc3c(cc2C)NC(=O)CO3)CC1 | 14% (inactive) | 
18 | N#Cc1ccccc1-n1c(N)c(C(=O)N2CCCC2)sc1=S | 4% (inactive) | 
19 | CCC(CC)C(=O)Nc1cccc(C(=O)N2CCCC2)c1 | 4% (inactive) | 
20 | Nc1c(C(=O)NCc2ccccc2)nnn1Cc1cccc(Cl)c1 | 0% (inactive) | 
21 | CCOC(=O)Cc1csc(NC(=O)C(C)(C)C)n1 | 4% (inactive) | 
22 | COc1ccccc1NC(=O)CN1CCN(S(=O)(=O)c2ccc(Br)cc2)CC1 | 5% (inactive) | 
23 | COCCN(CC(=O)Nc1ccccc1C)S(=O)(=O)c1ccc(S(=O)(=O)N2CCCC2)cc1 | 10% (inactive) | 2.5
24 | Cn1c(SCC(=O)N2CCOCC2)nnc1-c1ccc(NC(=O)c2ccccc2F)cc1 | 40% (active) | 
25 | Cn1c(SCC(=O)Nc2cccc(O)c2)nnc1-c1ccc(S(=O)(=O)N2CCOCC2)cc1 | 0% (inactive) | 
26 | COC(=O)CSc1nc(C2CC2)nc2ccccc12 | 15% (inactive) | 
27 | C=CCn1c(C)cc(C(=O)CN2C(=O)c3ccccc3C2=O)c1C | 13% (inactive) | 
